Experimental data: PubChem BioAssay (NCI)
About 79,000 compounds went through this panel and 15% of them were active in at least one assay; those are over-represented in the sample as a whole. Cut-off read from the data, not from the text of the source: active = growth inhibition above about 70%; inactive = the rest.

Experiments:
[1] = NCI Yeast Anticancer Drug Screen. Data for the rad50 strain (AID 155);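 note: 0% = growth of vehicle-only cultures of the same strain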; settings: S. cerevisiae rad50 strain growth inhibition; at 50.0 µM; hits give high values
Outline: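 Yeast carrying a defined DNA repair defect were exposed to test compounds, and growth was compared with vehicle-treated controls to give percent inhibition.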

[2] = NCI Yeast Anticancer Drug Screen. Data for the mec2-1 strain (AID 157); settings: S. cerevisiae mec2-1 strain, at 50.0 µM, hits give high values
Outline: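 Growth inhibition is read against vehicle-treated controls after compound exposure of the mec2-1 yeast strain, which is defective in DNA damage repair or cell cycle control.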

[3] = NCI Yeast Anticancer Drug Screen. Data for the sgs1 mgt1 strain (AID 161);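 note: 0% = growth of cultures given vehicle only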; settings: S. cerevisiae sgs1 mgt1 strain, at 50.0 µM, hits give high values
Outline: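 This yeast growth screen uses a strain with defined DNA-repair lesions; compound-treated growth is compared with vehicle-treated growth.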

[4] = NCI Yeast Anticancer Drug Screen. Data for the cln2 rad14 strain (AID 165);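 note: 0% = growth equal to vehicle treated cultures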; settings: S. cerevisiae cln2 rad14 strain, at 50.0 µM, hits give high values
Outline: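 Growth inhibition, relative to vehicle-treated controls, is the read-out. The test organism is a yeast strain with defined genetic alterations, cln2 rad14.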

[5] = NCI Yeast Anticancer Drug Screen. Data for the bub3 strain (AID 167); settings: S. cerevisiae bub3 mutant strain, at 50.0 µM, hits give high values
Outline: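 Compounds were applied to a genetically altered yeast strain carrying a cell-cycle control defect. Growth inhibition was scored against vehicle-treated controls.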

[6] = NCI Yeast Anticancer Drug Screen. Data for the mlh1 rad18 strain (AID 175); settings: S. cerevisiae mlh1 rad18 strain growth inhibition; at 50.0 µM; hits give high values
Outline: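 Cells of a genetically altered yeast strain, deficient in DNA damage repair, were treated with compound. Their growth was then compared with that of vehicle-treated cultures to give inhibition.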

Measured: growth inhibition

CN1C(=O)C(C)(C2=CCCCC2)C(=O)NC1=S (centres undefined)
inactive: [1] 1.55% | [2] 1.65% | [3] 11.8% | [4] -17.4% | [5] -1.9% | [6] 11.9%

O=[Te]=O
inactive: [1] 20.4% | [2] -8.15% | [3] 17.4% | [4] 5% | [5] 5.55% | [6] 11.4%

[O-]c1n[n+](C2CCCCC2)no1
inactive: [1] -11.4% | [2] -7.6% | [3] -45.7% | [4] -31.1% | [5] 2.4% | [6] -13.4%

[Ni+2].[S-]CC[S-]
inactive: [1] 0.4% | [2] 12.4% | [3] -8.75% | [4] 1.95% | [5] 0.4% | [6] -4.85%

Cc1nc(N)sc1S(=O)(=O)F
inactive: [1] -41.9% | [2] -29.7% | [3] -21.6% | [4] -14.1% | [5] -29.4% | [6] -5.15%

CS(=O)(=O)CCC(N)P(=O)(O)O (centres undefined)
inactive: [1] -45.9% | [2] -47.9% | [3] -48.5% | [4] -9.4% | [5] -21.8% | [6] -30.8%

COC(C(=O)O)(c1ccccc1)c1ccccc1
inactive: [1] -24.8% | [2] -18.9% | [3] 1.05% | [4] -33.9% | [5] -9.2% | [6] -0.35%

C=CP(=O)(OCCCl)OCCCl
inactive: [1] 24.5% | [2] -0.7% | [3] 2.3% | [4] 18.1% | [5] -1.6% | [6] 12.9%

CS[P+]1(C)C=C(N2CCOCC2)CC1 (centres undefined)
inactive: [1] 37.4% | [2] 15.2% | [3] 0.6% | [4] -8% | [5] 8.8% | [6] 10.3%
